S-ASM inh = human S-ASM enzyme inhibition; placental ASM, HMU-PC fluorogenic substrate, 60 min; Potency, µM (series often up to 57.5 µM), for inactives: at the highest dose activity change, negative = inhibition, hits mostly inhibitors; P17405; AID 504937; hit rate 0.006% among 340,000; note: potency is the fitted concentration of half-maximal effect
Target sequence (P17405 47-631 limits assumed): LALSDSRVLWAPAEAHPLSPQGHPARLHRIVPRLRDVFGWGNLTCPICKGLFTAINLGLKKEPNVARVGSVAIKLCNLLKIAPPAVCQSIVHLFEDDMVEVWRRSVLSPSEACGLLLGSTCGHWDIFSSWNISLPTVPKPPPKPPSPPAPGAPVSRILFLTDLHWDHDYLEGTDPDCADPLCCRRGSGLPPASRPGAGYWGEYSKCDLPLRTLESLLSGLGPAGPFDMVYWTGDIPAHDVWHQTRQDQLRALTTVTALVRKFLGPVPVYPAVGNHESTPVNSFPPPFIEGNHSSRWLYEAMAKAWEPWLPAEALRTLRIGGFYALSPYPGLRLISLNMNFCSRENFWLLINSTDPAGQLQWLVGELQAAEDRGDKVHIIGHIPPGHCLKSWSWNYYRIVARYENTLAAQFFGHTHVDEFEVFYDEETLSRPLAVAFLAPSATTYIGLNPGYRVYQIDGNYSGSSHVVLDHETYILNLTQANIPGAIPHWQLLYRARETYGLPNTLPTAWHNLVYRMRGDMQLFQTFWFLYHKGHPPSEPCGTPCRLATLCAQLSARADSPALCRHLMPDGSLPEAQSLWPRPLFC
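Fluorogenic HMU-PC substrate (9 uM final) is turned over by placental ASM in 60 min at 37 C after a 10 min compound preincubation. Reaction ended by alkaline stop (pH 10), with fluorescence read at 386/447 nm.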
TDP1 cell noCPT = qHTS for Inhibitors of human tyrosyl-DNA phosphodiesterase 1 (TDP1): qHTS in cells in absence of CPT; DT40 Tdp1-/- hTDP1 cells, no CPT, ATP luminescence, 48 h; Potency, µM (titrated, usually from 46.2 µM), for the others: at the top dose activity change, negative = growth inhibition, hits mostly inhibitors; hit rate 15% among 420,000; AID 686978, 2013; note: potency is the fitted concentration of half-maximal effect; % is set by controls: 0 for no effect and ±100 for the full control effect; nearly all actives have a fitted effect of over 55% in size
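Growth kinetics read by CellTiter-Glo luminescence after ≥48 hr at 37 °C. Cells: DT40 Tdp1-/- stably carrying human TDP1, 400 per well, compound exposure in the absence of CPT (DMSO vehicle).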
DT40 TDP1 CPT = growth inhibition of DT40 Tdp1-/-;hTDP1 cells with camptothecin (screen for TDP1 inhibitors) | Potency, µM (titrated, usually from 46.2 µM), without a hit: at the highest dose activity change, negative = growth inhibition, usual class: inhibitors | hit rate 12% among 420,000 | AID 686979 | chicken DT40 Tdp1-/-;hTDP1 cells + 20 nM CPT, ATP luminescence, 48 h; note: potency is the fitted concentration of half-maximal effect; % is set by controls: 0 for no effect and ±100 for the full control effect; nearly all actives have a fitted effect of over 55% in size
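Chicken DT40 Tdp1-/- cells stably complemented with human TDP1 were seeded at 400 cells/well in medium containing 20 nM camptothecin, exposed to pin-transferred compounds, and grown at 37 °C for at least 48 hr. Viability was read as ATP luminescence.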
HepG2 viability = kills HepG2 cells in TGF-b inhibitor counter-screen. HepG2 CAGA-GFP viability, ATP luminescence, 18 h. Potency, µM (doses to about 46.1 µM), without a hit: top-dose activity change, negative = cytotoxicity, hits mostly cytotoxic. hit rate 0.76% among 410,000. AID 588856; note: potency is the fitted concentration of half-maximal effect
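CellTiter-Glo luminescence gave cytotoxicity after 18 hours at 37 degrees C. The cells were HepG2 CAGA-GFP in 1% FBS DMEM, stimulated with 500 pg/mL TGF-beta after compound addition. %Activity was normalised to no-cell wells (complete cell-killing) and DMSO (no toxicity), and curves were fitted and classified.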
IL1B secr inh = inflammasome signaling inhibition, IL-1 beta readout; THP-1 LPS/ATP IL-1B secretion, AlphaLISA, 16 h; stronger effect = lower value; activity change, % at 57.5 µM; hit rate 4.7% among 360,000; AID 743279; in the data active = activity change below about -50%; inconclusive = mostly about -30% to -49%; note: % is set by controls: 0 for no effect and ±100 for the full control effect
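THP-1 cells pretreated 1 hr with compounds (up to 57.5 uM final), then stimulated with LPS (250 ng/mL final) plus ATP (1.25 mM final); secreted IL-1B measured by AlphaLISA after 16 hr, decreased signal indicating inhibition.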
TGFb SMAD3 inh = TGF-b pathway inhibition | Potency, µM (series often up to 46.1 µM), for inactives: at the highest dose activity, negative = inhibition, actives largely listed as inhibitors | HepG2 CAGA-GFP TGF-b/SMAD3 reporter, GFP fluorescence, 18 h; TGF-beta stimulated, 500 pg/mL final | hit rate 1.2% among 410,000; note: potency is the fitted concentration of half-maximal effect; % is set by controls: 0 for no effect and ±100 for the full control effect; nearly all actives have a fitted effect of over 65% in size
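Smad-responsive CAGA-GFP expression was quantified in HEPG2 cells exposed to compounds and 500 pg/mL final TGF-beta for 18 h at 37 degrees C; unstimulated wells defined full inhibition.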
Active calls of the source: *; i = inactive; u = inconclusive; x = no result shown; ! = not confirmed by another sample; [ ] = remark or other dose. Only some compounds are listed: those with a hit (about 19% of all), similar ones and a draw of the others. Unless noted, calls come from the whole dose curve; as a rule, active = well fitted curve in the direction sought with a large enough effect; inconclusive = small, poorly fitted or top-dose-only effect, or another doubt; inactive = no such curve, though single readings can be large; an effect the other way counts as inactive or inconclusive.

SMILES | S-ASM inh | TDP1 cell noCPT | DT40 TDP1 CPT | HepG2 viability | IL1B secr inh | TGFb SMAD3 inh
Cc1nn(CCC(=O)N2CCN(S(=O)(=O)c3ccc(Cl)cc3)CC2)c(C)c1C | -3.3%[11.5 µM] | -6.8% | -3.9% | 13.8% | 24.0 | 8.7%
CCC1CCCCN1CCCNC(=O)c1ccc2nc(N3CCC(C)CC3)sc2c1 (centres undefined) | -5.6% | u | u | -9.1% | u | 18.7%
COc1ccc(NC(=O)Cn2c(C)cc(=O)c3ccccc32)cc1 | -0.6% | 11.6µM* | 10.3µM* | -40.2% | 39.2 | u
COc1ccc(-c2cc(C(=O)Nc3ccccc3N3CCOCC3)c3ccccc3n2)cc1OC | 2.3% | 4.61µM* | 7.31µM* | -8.1% | -51.8* | -25.3%
Nc1nc(SCC(=O)N2CCCC2)[nH]c(=O)c1NC(=O)c1cccs1 | 5.7% | u | 3.8% | -4.0% | -20.9 | 20.7%
COc1ccc(N(CC(=O)Nc2cccc(C)c2)S(=O)(=O)c2ccc(C)cc2)cc1OC | -4.4% | -22.4% | -7.1% | -5.3% | 8.8 | -1.1%
Cc1cccc(C)c1OCC(=O)N1CCC(c2nc3ccccc3o2)CC1 | x | u | u | -29.3% | x | 0.0%
Cc1ccc(C(=O)Nc2cccc(C(=O)O)c2)cc1 | 3.0% | -15.1% | -26.5% | -24.5% | 10.5 | 4.6%
COc1ccc(N=Nc2ccc(O)c3ncccc23)cc1 | -6.6% | 1.46µM* | 2.06µM* | -3.7% | 93.1 | u
COc1ccc(CN2CCC[C@]3(N[C@H](c4ccccc4)[C@@H]4C(=O)N(Cc5ccccc5)C(=O)[C@@H]43)C2=O)cc1 | x | 18.4µM* | u | -25.4% | -2.6 | -6.0%
O=C(O)CC(NC(=O)Cc1ccc(Cl)cc1)c1ccco1 (centres undefined) | 3.0% | 27.8% | 4.7% | -2.7% | -14.6 | -8.4%
Oc1c(C(c2ccccc2)N2CCOCC2)ccc2ccccc12 (centres undefined) | -1.8% | 9.2µM* | 8.2µM* | -16.1% | -98.7* | -14.7%
O=C(Nn1c(C2CCC2)nc2ccccc2c1=O)C1CCC1 | 4.8% | -10.5% | -5.7% | -2.8% | -9.3 | 29.6%
Cc1cc(C)n(-c2nc3ccccc3c(=O)n2OCC(=O)Nc2c(C)cccc2C)n1 | 2.6% | 18.4µM* | u | -3.6% | -1.4 | 0.0%
COc1ccc(-c2ccc(-c3cc(=O)oc4cc(OC)c(OC)c(OC)c34)cc2)cc1F | 4.8% | 23.1µM* | 18.4µM* | 29.6% | -17.6 | 30.8%
CCOC(=O)c1cc(-c2ccccc2)n(CCC(=O)Nc2ccc(C)cc2Cl)c1C | x | u | u | -4.1% | x | u
Cc1cccc(OCCn2c(SCC(N)=O)nc3ccccc32)c1 | x | 20.6µM* | u | -25.0% | x | 3.7%
COCC(=O)Nc1cc(C(=O)N2CCC(c3ccccc3)CC2)cc2nc(-c3ccccc3)n(C)c12 | x | u | 16.4µM* | x | x | x
COC(=O)c1ccc(NC(=O)c2cc3sccc3n2C)cc1 | -14.1% | u | 29.1µM* | -30.6% | 6.2 | -13.8%
C=C1C(=O)O[C@H]2C1CC[C@@](C)(O)C13C=CC(C)(C21)C1(C3)C(=O)O[C@@H]2C3C(C)=CCC3[C@](C)(O)C[C@H](OC(C)=O)C21 (some centres undefined) | 2.0% | 16.4µM* | u | -13.4% | -93.5* | u
COc1cc(C2C(=O)N(C3CCCCC3)CC(=O)N2C2CCCC2)ccc1OC(C)C (centres undefined) | x | -11.4% | -13.1% | -11.3% | x | 1.8%
CC1CC(C)CN(CC(=O)N2CCCc3c2c(=O)oc2ccc(OCc4ccccc4)cc32)C1 (centres undefined) | -5.7% | 11.6µM* | 20.6µM* | -52.0% | -29.9 | -4.5%
CCCCCCCCCCCCCCCC[n+]1cccc(C(=O)N(CC)CC)c1 | u | 2.59µM* | 2.91µM* | 12.6µM*! | -63.1* | u
Cc1ccc(Cl)cc1N1CCN(S(=O)(=O)c2c(C)noc2C)CC1 | -2.4% | u | u | -24.6% | 7.8 | -15.1%
COc1ccccc1OCC(=O)N1CCC(c2nc3ccccc3o2)CC1 | x | u | u | -6.0% | x | -3.9%
SMILES | S-ASM inh | TDP1 cell noCPT | DT40 TDP1 CPT | HepG2 viability | IL1B secr inh | TGFb SMAD3 inh
COc1ccc(C2Nc3ccccc3C(=O)N2Cc2ccco2)cc1COc1ccc(NC(C)=O)cc1 (centres undefined) | 168.1% | 11.2µM* | u | 0.2% | -6.9 | -2.0%
CCCCOc1ccc(C(N)=O)cc1 | x | -9.2% | 5.9% | x | x | x
CCOC(=O)C1=C(c2ccccc2)OC(N)=C(C#N)C1C1CCCCC1 (centres undefined) | -2.1% | u | u | -69.0% | 13.1 | u
CCOCCCNC(=O)c1ccc2c(c1)ncn2-c1ccc(C)cc1C | 4.5% | 16.4µM* | -26.2% | 1.0% | -16.2 | 3.3%
CC1=C(C(=O)OC2CCCCC2)C(c2cccnc2)n2nnnc2N1 (centres undefined) | 35.4% | 11.6µM* | 8.2µM* | -33.1% | -10.5 | u
C/C(=C\C(=O)c1ccc(Br)cc1)NNC(=O)c1ccccc1 | -13.1% | 18.4µM* | u | -36.8% | 45.9 | u
Cc1ccc(CNC(=O)Cn2c(=O)n(Cc3ccccc3)c(=O)c3sc4ccccc4c32)cc1 | x | u | u | 12.8% | x | -0.8%
CN1CCN(c2cc(-c3ccc4ccccc4c3)nc3ccnn23)CC1 | x | u | 23.1µM* | -24.8% | -17.5 | 7.5%
COc1cccc(-c2nn(-c3ccccc3)cc2CO)c1 | -3.8% | -15.0% | -1.6% | 1.2% | u | 1.5%
Cc1cc(C)c(NC(=O)CSc2nc(=O)[nH]c3c2CCCC3)c(C)c1 | x | 23.1µM* | u | 3.0% | x | 2.8%
COC(=O)c1cc2ccc(OC)cc2c2cc(OC)c(OC)cc12 | 101.4% | u | u | -25.6% | -61.0* | -1.9%
CCOc1ccc(-n2c(=O)c3sccc3n(CC(=O)NC3CCCCC3)c2=O)cc1 | 0.4% | -12.8% | -1.6% | -9.2% | 22.3 | 17.4%
CN(C)c1ccc(NC(=O)C2CCCN(S(=O)(=O)c3ccccc3)C2)cc1 (centres undefined) | -0.6% | 23.1µM* | 14.6µM* | -2.4% | -3.7 | -3.3%
O=C(NCCc1ccccc1)c1cc(-c2ccco2)on1 | -1.4% | u | 6.31µM* | -33.9% | -0.4 | 6.7%
O=C(NCCCN1CCN(c2cccc(Cl)c2)CC1)c1sc2ncccc2c1-n1cccc1 | x | 23.1µM* | u | -24.8% | x | u
O=C(/C(=C/O)N=Nc1ccccc1)c1ccncc1 | -4.0% | u | u | -14.2% | 6.7 | -4.8%

Screens (PubChem BioAssay)
